The target of test [1] is Cytochrome P450 3A7 (Homo sapiens) (UniProt P24462). The experiment in a line: Cytochrome P450 family 3 subfamily A member 7 (CYP3A7) small molecule antagonists: luciferase biochemical qHTS assay (AID 1963596). For activity change, negative = inhibition: % is set by controls: 0 for no effect and ±100 for the full control effect. Note: nearly all actives have a fitted effect of over 40% in size. Note: potency is the fitted concentration of half-maximal effect. Particulars: P450-Glo CYP3A7 enzyme luminescence, 1 h; series mostly up to 57.4 µM. The method, boiled down:
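In this luminescent screen, enzyme and proluciferin substrate meet test compound for 10 min before NADPH regeneration solution drives a 1 h room-temperature reaction; detection reagent halts turnover and luminescence is read 20 min later.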
(qHTS replaces the single test concentration by a dilution series.)

Test [2] is described as follows: Viability qHTS for spleen associated tyrosine kinase inhibitor (SYKi) drug resistant MV4-11 cells (AID 1963824). Note: nearly all actives have a fitted effect of over 35% in size. Note: potency is the fitted concentration of half-maximal effect. Particulars: SYKi-resistant MV4-11 viability, CellTiter-Glo, 72 h; series mostly up to 45 µM. The method, boiled down:
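SYK-inhibitor-resistant MV4-11 AML cells were seeded at 500 per well onto compound and cultured 72 hours (37 °C, 5% CO2). CellTiter-Glo was then added, and after 10 min at room temperature, luminescence gave viability.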

Test [3] in a line: Viability qHTS for spleen associated tyrosine kinase inhibitor (SYKi) naive MV4-11 cells (AID 1963823). Note: nearly all actives have a fitted effect of over 40% in size. Note: potency is the fitted concentration of half-maximal effect. The settings on record: MV4-11 AML viability, CellTiter-Glo luminescence, 72 h; series mostly up to 45 µM. An outline of the steps:
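Luminescence from CellTiter-Glo, developed 10 min at room temperature, gave viability of MV4-11 cells never exposed to SYK inhibitor. Cells (500/well) had been incubated with compounds for 72 hr under standard culture conditions.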

Test [4] in a line: Cellular viability qHTS for adrenocortical cancer (ACC) cell line NCI-H295R (AID 1963990). Note: nearly all actives have a fitted effect of over 60% in size. Note: potency is the fitted concentration of half-maximal effect. Particulars: CellTiter-Glo ATP luminescence, 48 h; series mostly up to 46.1 µM. An outline of the steps:
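Readout: CellTiter-Glo luminescence, 20 min RT. Exposure: 48 h, 37C/5% CO2. Cells: NCI-H295R, ITS-DMEM serum-free. Range: up to 46 uM. Analysis: 4PL fit, IC50 plus efficacy.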

The nature of test [5]: Cellular viability qHTS for adrenocortical cancer (ACC) cell line SW-13 (AID 1963989).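 For activity (max response): cells grown in serum-free medium with ITS supplement; % is set by controls: 0 for no effect and ±100 for the full control effect.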 Note: nearly all actives have a fitted effect of over 65% in size. Note: potency is the fitted concentration of half-maximal effect. The settings on record: SW-13 ACC cells viability, CellTiter-Glo, 48 h; activity (max response): hits give low values. An outline of the steps: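 Compound titrations (up to 46 uM final, in DMSO) were applied to SW-13 cells for 48 h at 37C/5% CO2. Reading used CellTiter-Glo after 20 min at room temperature; fitted curves yielded IC50 and efficacy.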

Test [6] is described as follows: Quantitative highthroughput screen to assess conditional lethalithy of P12 Ichikawa cells grown in Human Plasma-Like Medium with dialyzed fetal bovine serum (HPLM+ds) (AID 1963879). Note: nearly all actives have a fitted effect of over 35% in size. Particulars: ATP luminescence, 48 h; Potency: viability; series mostly up to 45.8 µM. An outline of the steps: (§1)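 Each medium arm—HPLM with 10% dialyzed FBS, or RPMI1640 with 5 mM glucose and 10% untreated or dialyzed FBS—was screened against an 11-point, 3-fold compound titration for 48 h at 37 °C, with CellTiter-Glo luminescence as endpoint.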

The nature of test [7]: Quantitative highthroughput screen to assess conditional lethalithy of P12 Ichikawa cells grown in RPMI1640 with dialyzed fetal bovine serum (RPMI+ds) (AID 1963880).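 Note: 100% = DMSO wells and 0% = empty wells on each plate; nearly all actives have a fitted effect of over 35% in size.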 The settings on record: ATP luminescence, 48 h; Potency: P12-Ichikawa viability; series mostly up to 45.8 µM. An outline of the steps: as §1
A short description of test [8]: Quantitative highthroughput screen to assess conditional lethalithy of SEM cells grown in Human Plasma-Like Medium with dialyzed fetal bovine serum (HPLM+ds) (AID 1963882). Note: nearly all actives have a fitted effect of over 35% in size. The settings on record: SEM B-ALL cells in HPLM+ds, CellTiter-Glo viability, 48 h; series mostly up to 45.8 µM. The method, boiled down:
as §1
A general note: ATP-based viability assays read luminescence as a measure of living cells.

The nature of test [9]: Quantitative highthroughput screen to assess conditional lethalithy of NOMO1 cells grown in Human Plasma-Like Medium with dialyzed fetal bovine serum (HPLM+ds) (AID 1963878). The settings on record: NOMO1 AML cells in HPLM+ds, CellTiter-Glo viability, 48 h; series mostly up to 45.8 µM. An outline of the steps: as §1

This is an account of results in PubChem BioAssay (NCATS).

“And” between values parts separate entries of the source, which are not always exact repeats. Identical values can stand only once. Records with an inconclusive call do not appear. Values without a mark were called inactive. The source made the active and inactive calls. Calls come from the whole dose curve; as a rule, active = well fitted curve in the direction sought with a large enough effect; inconclusive = small, poorly fitted or top-dose-only effect, or another doubt; inactive = no such curve, though single readings can be large; an effect the other way counts as inactive or inconclusive.

Sequence of Cytochrome P450 3A7 (Homo sapiens) (P24462 whole entry, looked up): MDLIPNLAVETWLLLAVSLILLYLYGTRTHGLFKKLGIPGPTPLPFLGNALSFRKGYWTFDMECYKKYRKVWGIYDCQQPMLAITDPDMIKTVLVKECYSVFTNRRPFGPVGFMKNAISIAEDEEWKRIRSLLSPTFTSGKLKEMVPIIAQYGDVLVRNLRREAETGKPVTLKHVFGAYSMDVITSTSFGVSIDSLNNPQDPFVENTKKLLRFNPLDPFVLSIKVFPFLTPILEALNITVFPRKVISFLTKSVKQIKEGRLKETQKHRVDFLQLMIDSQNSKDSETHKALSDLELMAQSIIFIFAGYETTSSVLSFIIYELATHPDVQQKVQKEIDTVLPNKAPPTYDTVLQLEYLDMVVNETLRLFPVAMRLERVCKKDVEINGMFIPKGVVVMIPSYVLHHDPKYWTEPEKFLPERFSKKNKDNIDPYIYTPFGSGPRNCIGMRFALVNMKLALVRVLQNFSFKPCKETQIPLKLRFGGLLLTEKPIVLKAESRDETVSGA

With `O=C1CN=C(c2cccc(Br)c2)c2oc3ccccc3c2N1`, the Potency entry in [1] is “inactive”. In addition, the Potency in test [2] was 7.31 µM (active).

For `CC(C)NC(C)C`, the Potency entry in test [1], in test [3], in test [2] and in test [4] was “inactive” each time.

Take `OC(O)C(Cl)(Cl)Cl`: the Potency entry in [1], in test [3], in [2] and in [4] was “inactive” each time. In test [5], the activity (max response) is 12.7%.

Take `NCc1cccnc1`: the Potency result in test [1], in test [3] and in test [4] was “inactive” each time. The activity (max response) in [5] is 4.01%.

In the case of `CN(C)[C@@H]1C(=O)C(C(N)=O)=C(O)[C@@]2(O)C(=O)C3=C(O)c4c(O)cccc4[C@@](C)(O)[C@H]3[C@H](O)[C@@H]12`, the Potency result in [1], in test [3], in [6], in test [7], in test [8] and in test [4] was “inactive” throughout. In addition, in test [5], the activity (max response) was 4.8%.

On to `Nc1ccccc1C(=O)O`, for which the Potency result in test [1], in [3] and in [4] was “inactive” each time.

As to `c1ccc2c(c1)sc1ccccc12`, the Potency result in test [1] and in [3] was “inactive” in each case. Moreover, in [5], the activity (max response) is 0.898%.

As to `CC(C)(C)NCC(O)c1cc(Cl)c(N)c(Cl)c1` (centres undefined), the Potency entry in test [1], in test [3] and in test [4] was “inactive” throughout. For the same compound, in test [5], the activity (max response) is 11.4%.

In the case of `Oc1cccc2cccnc12`, the Potency result in test [1], in test [3], in test [2] and in [4] was “inactive” throughout.

Take `COC(=O)C1=CCCN(C)C1`: the Potency result in test [1], in test [3], in test [2] and in test [4] was “inactive” in each case. Moreover, in test [5], the activity (max response) is 1.83%.

Turning to `N[C@@H]1C[C@H]1c1ccccc1`, the Potency entry in [1] and in [4] was “inactive” each time. The Potency in test [3] was 16.6 µM (active); in test [2] it was 11.9 µM (active) and 3.72 µM (active). In addition, in test [5], the activity (max response) is 6.98%.

For the compound `CCS(=O)(=O)C(C)(C)S(=O)(=O)CC`, the Potency entry in [1], in test [3], in test [2] and in test [4] was “inactive” in each case. Besides, the activity (max response) in [5] is -10.9%.

For the compound `CC(C)(O)C(Cl)(Cl)Cl`, the Potency entry in test [1], in test [3] and in [4] was “inactive” each time. Besides, the activity (max response) in [5] is 9.4%.

In the case of `CC1OC(C)OC(C)O1` (centres undefined), the Potency result in [1], in test [3], in [2] and in test [4] was “inactive” each time. In test [5], the activity (max response) was 14%.

With `C=CCN1CC[C@]23c4c5ccc(O)c4O[C@H]2C(=O)CC[C@@]3(O)[C@H]1C5`, the Potency result in test [1], in test [3], in test [2] and in test [4] was “inactive” throughout. Also, the activity (max response) in [5] is -2.59%.

`C[C@H]1[C@@H]2Cc3ccc(O)cc3[C@@]1(C)CCN2C`: the Potency entry in test [1], in [3] and in [4] was “inactive” throughout. The activity (max response) in [5] was -10.9%.

As to `CCCC[N+]1(C)[C@@H]2CC(OC(=O)[C@H](CO)c3ccccc3)C[C@H]1[C@@H]1O[C@@H]12` (some centres undefined), the Potency result in test [1], in [3] and in test [4] was “inactive” each time. In [5], the activity (max response) was 15.3%.

For the compound `CC(C)[C@@H](CN1CC[C@@](C)(c2cccc(O)c2)[C@@H](C)C1)NC(=O)[C@H]1Cc2ccc(O)cc2CN1`, in test [1], the Potency entry was “inactive”. The Potency in [2] was 16.4 µM (active).

For the compound `COc1ccccc1N1CCNCC1`, the Potency result in [1], in test [3], in test [2] and in [4] was “inactive” in each case. For the same compound, in test [5], the activity (max response) was -19.4%.

Regarding `CCc1ccc(C2CCNCC2)cc1`, the Potency entry in test [1] and in test [3] was “inactive” in each case. For the same compound, the activity (max response) in test [5] is -14%.

Take `CCN(CC)C(C)C(=O)c1ccccc1` (centres undefined): the Potency result in [1], in test [3], in test [2] and in test [4] was “inactive” each time. In [5], the activity (max response) is 11.1%.

With `C[C@@H]1O[C@@H](O[C@H]2C[C@@H](O)[C@]3(CO)[C@H]4[C@H](O)C[C@]5(C)[C@@H](C6=CC(=O)OC6)CC[C@]5(O)[C@@H]4CC[C@]3(O)C2)[C@H](O)[C@H](O)[C@H]1O`, in [1], the Potency entry was “inactive”. Besides, the Potency was 119 nM (active) and 79.6 nM (active) and 46.8 nM (active) in [3]; 84.1 nM (active) and 63.2 nM (active) and 33.2 nM (active) in test [2]; 20.6 nM (active) and 44.7 nM (active) in test [5]; 36.6 nM (active) and 56.2 nM (active) in [4].

Take `NCC(CC(=O)O)c1ccc(Cl)cc1` (centres undefined): the activity change, negative = inhibition in [1] was -9.7% [at 0.91 µM]. In addition, the viability (% of control) in test [3] was 90.7% [at 0.588 µM]. Moreover, the activity (max response) in test [5] is -6.89%.

Turning to `NN=C(N)N`, the Potency result in test [1], in test [3] and in test [4] was “inactive” each time. In addition, the activity (max response) in test [5] is 12.8%.

Turning to `NC(=O)CN1CCCC1=O`, the Potency result in test [1] and in [3] was “inactive” in each case. Further, the activity (max response) in test [5] is 11.9%.

On to `CCOC(=O)NC(O)C(Cl)(Cl)Cl` (centres undefined), for which the Potency entry in [1], in test [3], in test [2] and in test [4] was “inactive” throughout.

Take `Oc1ccc2c3c1O[C@H]1[C@@H](O)C=C[C@H]4[C@@H](C2)NCC[C@@]341`: the Potency entry in test [1], in test [3] and in test [4] was “inactive” each time. The activity (max response) in [5] is -14.8%.

Consider `OCCCCC#Cc1cncc(OC[C@@H]2CCN2)c1`, for which the Potency result in [1] and in test [2] was “inactive” throughout.

Turning to `O=C(O)c1ccc(=O)[nH]c1`, the Potency entry in test [1] and in [3] was “inactive” each time. In addition, the activity (max response) in test [5] is 7.49%.

For the compound `ClCCN1CCCC1`, the Potency result in test [1], in test [3] and in [4] was “inactive” throughout. In [5], the activity (max response) is 12.8%.

Consider `C[C@H](NC(=O)Cc1cc(F)cc(F)c1)C(=O)N[C@@H]1N=C(c2ccccc2)c2ccccc2N(C)C1=O`, for which the Potency entry in [1] and in [2] was “inactive” each time.

On to `CN(C(=O)Cc1ccccc1)C(CN1CCCC1)c1ccccc1` (centres undefined), for which the Potency result in [1] and in test [2] was “inactive” throughout.

For the compound `Oc1c(Br)cc(Br)cc1Br`, the Potency entry in [1], in test [3] and in test [4] was “inactive” each time. In addition, in [5], the activity (max response) was 8.39%.

Consider `C[N+](C)(C)CCOC(=O)C(O)(c1ccccc1)c1ccccc1`, for which the Potency entry in test [1], in test [3], in [2] and in test [4] was “inactive” throughout. Further, the activity (max response) in [5] is -5.79%.

For `C[C@@H](CN1CCC(n2c(=O)[nH]c3cc(Br)ccc32)CC1)NC(=O)[C@@H]1C[C@H]1c1ccccc1`, the Potency result in [1] is “inactive”. Besides, the Potency in test [2] is 6.51 µM (active).

`C[C@H]1CNCCc2ccc(Cl)cc21`: the Potency entry in test [1] and in [2] was “inactive” each time.

For `Cc1ccc([N+](=O)[O-])[c]2c1[O][Hg]2`, the Potency is 0.617 µM (active) in test [1], 0.0944 µM (active) in test [3] and 231 nM (active) in test [5].

`COC1CC(=C(c2cccs2)c2cccs2)C[N+](C)(C)C1` (centres undefined): the Potency entry in test [1] and in [4] was “inactive” throughout. Also, the Potency in test [2] is 16.8 µM (active).

Turning to `COc1ccc(C(CN(C)C)C2(O)CCCCC2)cc1` (centres undefined), the Potency entry in test [1], in [2], in test [9], in test [6], in test [7] and in test [4] was “inactive” in each case. Moreover, in [5], the activity (max response) was 0.648%.

For the compound `COCCOCCO`, the Potency entry in [1], in [2] and in [4] was “inactive” each time. For the same compound, in test [5], the activity (max response) was -1.21%.
